Reference: PubChem BioAssay (NCATS)
Values joined by “and” are separate entries in the source; they are usually repeats but may differ in a detail not shown here. Equal entries are not always repeated. Inconclusive results are not listed. Where a structure was tested more than once in an assay, its records may differ in their call. Active and inactive are the calls of the source. Calls come from the whole dose curve; as a rule, active = well fitted curve in the direction sought with a large enough effect; inconclusive = small, poorly fitted or top-dose-only effect, or another doubt; inactive = no such curve, though single readings can be large; an effect the other way counts as inactive or inconclusive.

Key:
MKL-1 = test: qHTS assay to identify novel small-molecules to repurpose for Merkel cell carcinoma treatment (AID 1296009); conditions: MCC and control cell lines, CellTiter-Glo viability, 72 h; series mostly up to 46 µM; note: nearly all actives have a fitted effect of over 60% in size
Summary of the method: (§1)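 Viability readout: ATP luminescence (CellTiter-Glo) after 72 hr drug exposure at 37 degree celsius. Dose-response format was 8 points for NPC and 11 points for MIPE; data normalized to in-plate controls.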

MKL-2 = test: as above; conditions: MCC and control cell lines, CellTiter-Glo viability, 72 h; series mostly up to 46 µM
Summary of the method: as §1

NIH3T3 = test: as above; conditions: MCC and control cell lines, CellTiter-Glo viability, 72 h; series mostly up to 44.8 µM
Summary of the method: as §1

UISO = test: as above; conditions: MCC and control cell lines, CellTiter-Glo viability, 72 h; series mostly up to 46 µM
Summary of the method: as §1

WaGa = test: as above; conditions: MCC and control cell lines, CellTiter-Glo viability, 72 h; series mostly up to 46 µM
Summary of the method: as §1

CAOV3 = test: Primary qHTS to identify gynecologic anti-cancer compounds using libraries of approved drugs and bioactive compounds (AID 1345084); conditions: Gynecologic cancer cell panel viability, ATPlite luminescence, 48 h; series mostly up to 57.5 µM; note: nearly all actives have a fitted effect of over 55% in size
Summary of the method: (§2)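 In this quantitative HTS, cell killing is estimated from loss of ATP-dependent luciferase light. Cells see five compound concentrations over a 48 h exposure.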

CASKI = test: as above; conditions: Gynecologic cancer cell panel viability, ATPlite luminescence, 48 h; series mostly up to 57.5 µM
Summary of the method: as §2

Es-2 = test: as above; conditions: Gynecologic cancer cell panel viability, ATPlite luminescence, 48 h; series mostly up to 57.5 µM
Summary of the method: as §2

HeLa = test: as above; conditions: Gynecologic cancer cell panel viability, ATPlite luminescence, 48 h; series mostly up to 57.5 µM
Summary of the method: as §2

Hek293T = test: as above; conditions: Gynecologic cancer cell panel viability, ATPlite luminescence, 48 h, control line for the selectivity index; series mostly up to 57.5 µM
Summary of the method: as §2

JEG-3 = test: as above; conditions: Gynecologic cancer cell panel viability, ATPlite luminescence, 48 h; series mostly up to 57.5 µM
Summary of the method: as §2

OV90 = test: as above; conditions: Gynecologic cancer cell panel viability, ATPlite luminescence, 48 h; series mostly up to 57.5 µM
Summary of the method: as §2

PA-1 = test: as above; conditions: Gynecologic cancer cell panel viability, ATPlite luminescence, 48 h; series mostly up to 57.5 µM
Summary of the method: as §2

SKOV3 = test: as above; conditions: Gynecologic cancer cell panel viability, ATPlite luminescence, 48 h; series mostly up to 57.5 µM
Summary of the method: as §2

Tov-21-G = test: as above; conditions: Gynecologic cancer cell panel viability, ATPlite luminescence, 48 h; series mostly up to 57.5 µM
Summary of the method: as §2

Tov112D = test: as above; conditions: Gynecologic cancer cell panel viability, ATPlite luminescence, 48 h; series mostly up to 57.5 µM
Summary of the method: as §2

[1] = Drug repurposing screens with cells derived from glioblastoma tumor samples (AID 1345199); conditions: GBM patient neurospheres viability, ATP luminescence, 48 h; note: nearly all actives have a fitted effect of over 40% in size
Summary of the method: (§3)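 Primary testing used CD133+ neurospheres from four GBM patients, seven concentrations, 48 h exposure and ATP-based viability; confirmation added three slower-growing patient lines.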

astro = test: as above; conditions: viability, ATP luminescence, 48 h; series mostly up to 45.9 µM
Summary of the method: as §3

C33A = test: Primary qHTS to identify gynecologic anti-cancer compounds using libraries of approved drugs and bioactive compounds (AID 1345084); conditions: Gynecologic cancer cell panel viability, ATPlite luminescence, 48 h; series mostly up to 57.5 µM; note: nearly all actives have a fitted effect of over 55% in size
Summary of the method: as §2

[2] = qHTS assay to identify inhibitors of the type 1 interferon - major histocompatibility complex class I in skeletal muscle: Counter screen cell viability and HiBit confirmation (AID 1347412); conditions: iHSKM muscle cells + IFN-b, HiBiT or CellTiter-Glo, 24 h; Potency: HiBiT; Viability, at 45.9 µM (top of the series); note: nearly all actives have a fitted effect of over 60% in size
Summary of the method: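 Myoblasts (C25cl48, HLA-B HiBiT) seeded in medium without dexamethasone, IFN-b 4 ng/ml added except unstimulated columns; 1 hr later compounds pinned (12-pt 1:3, top 46 uM final). Incubated 24 hrs, lysed 10 min, luminescence measured.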

[3] = at 45.9 µM (top of the series), tumour line B
[4] = at 45.9 µM (top of the series), tumour line D
[5] = at 46.1 µM (top of the series), tumour line C
[6] = at 46 µM (top of the series), tumour line A
[7] = at 20 µM (top of the series), tumour line C
% is set by controls: 0 for no effect and ±100 for the full control effect; potency is the fitted concentration of half-maximal effect.

CCOC(=O)Nc1ccc(NCc2ccc(F)cc2)nc1N
inactive: Potency (MKL-1) | Potency (MKL-2) | outcome (NIH3T3) | Potency (UISO) | Potency (CAOV3) | Potency (CASKI) | Potency (Es-2) | Potency (HeLa) | Potency (Hek293T) | Potency (JEG-3) | Potency (OV90) | Potency (PA-1) | Potency (SKOV3) | Potency (Tov-21-G) | Potency (Tov112D) | activity, negative = cell killing [1, 3] -10.5% and -16.1% | activity, negative = cell killing [1, 4] -21.3% and 3.4% | activity, negative = cell killing [1, 5] 4.51% | Potency (astro)
21.1 µM (active) and inactive: Potency (WaGa)
active: Potency ([1]; tumour line A) 10 µM

Cc1cnc(C(=O)NCCc2ccc(S(=O)(=O)NC(=O)NC3CCCCC3)cc2)cn1
inactive: Potency (MKL-1) | Potency (MKL-2) | Potency (UISO) | Potency (WaGa) | Potency (C33A) | Potency (CAOV3) | Potency (CASKI) | Potency (Es-2) | Potency (HeLa) | Potency (Hek293T) | Potency (JEG-3) | Potency (OV90) | Potency (PA-1) | Potency (SKOV3) | Potency (Tov-21-G) | Potency (Tov112D) | activity, negative = cell killing [1, 3] -8.45% | activity, negative = cell killing [1, 4] -17.1% | activity, negative = cell killing [1, 5] 18% | Potency (astro)

CC(C)(C)C(=O)Oc1ccc(S(=O)(=O)Nc2ccccc2C(=O)NCC(=O)O)cc1
inactive: Potency (MKL-1) | Potency (MKL-2) | Potency (UISO) | Potency (WaGa) | Potency (C33A) | Potency (CAOV3) | Potency (CASKI) | Potency (Es-2) | Potency (HeLa) | Potency (Hek293T) | Potency (JEG-3) | Potency (OV90) | Potency (PA-1) | Potency (Tov-21-G) | Potency (Tov112D) | activity, negative = cell killing [1, 3] -13.7% | activity, negative = cell killing [1, 4] -10.4% | activity, negative = cell killing [1, 6] -15.5% | activity, negative = cell killing [1, 5] -13.4% | Potency (astro)

CC(C(=O)O)c1cccc(C(=O)c2ccccc2)c1 (stereo not given)
inactive: Potency (MKL-1) | Potency (MKL-2) | outcome (NIH3T3) | Potency (UISO) | Potency (WaGa) | Potency (CASKI) | Potency (Es-2) | Potency (HeLa) | Potency (Hek293T) | Potency (JEG-3) | Potency (OV90) | Potency (PA-1) | Potency (Tov-21-G) | Potency (Tov112D) | activity, negative = cell killing [1, 3] -12.8% | activity, negative = cell killing [1, 4] -8.28% | activity, negative = cell killing [1, 6] -32% | activity, negative = cell killing [1, 5] 2.51% | Potency (astro)

COc1ccc(CCN(C)CCCC(C#N)(c2ccc(OC)c(OC)c2)C(C)C)cc1OC (stereo not given)
active: Potency ([1]; tumour line A) 10 µM | Potency ([1]; tumour line B) 35.5 µM
inactive: Potency (MKL-1) | Potency (MKL-2) | Potency (UISO) | Potency (WaGa) | Potency (C33A) | Potency (CAOV3) | Potency (CASKI) | Potency (Es-2) | Potency (HeLa) | Potency (Hek293T) | Potency (JEG-3) | Potency (PA-1) | Potency (SKOV3) | Potency (Tov-21-G) | Potency (Tov112D) | activity, negative = cell killing [1, 5] -2.06%

O=c1c(O)c(-c2ccc(O)c(O)c2)oc2cc(O)cc(O)c12
active: Potency (HeLa) 15.8 µM
inactive: Potency (MKL-1) | Potency (MKL-2) | Potency (UISO) | Potency (WaGa) | Potency (C33A) | Potency (CAOV3) | Potency (CASKI) | Potency (Es-2) | Potency (Hek293T) | Potency (JEG-3) | Potency (SKOV3) | Potency (Tov-21-G)

C[C@](N)(Cc1ccc(O)c(O)c1)C(=O)O
inactive: Potency (MKL-1) | Potency (MKL-2) | Potency (UISO) | Potency (WaGa) | Potency (C33A) | Potency (CAOV3) | Potency (CASKI) | Potency (Es-2) | Potency (HeLa) | Potency (Hek293T) | Potency (OV90) | Potency (PA-1) | Potency (SKOV3) | Potency (Tov-21-G) | Potency (Tov112D) | activity, negative = cell killing [1, 3] -10.5% | activity, negative = cell killing [1, 4] -4.46% | activity, negative = cell killing [1, 5] 1.22% | Potency (astro)

OCCN1CCN(CCCN2c3ccccc3Sc3ccc(C(F)(F)F)cc32)CC1
inactive: Potency (UISO) | Potency (C33A) | Potency (CAOV3) | Potency (Es-2) | Potency (HeLa) | Potency (JEG-3) | Potency (PA-1) | Potency (SKOV3) | Potency (Tov-21-G) | Potency (Tov112D) | activity, negative = cell killing [1, 5] -28.6% | Potency [2]
active: Potency (MKL-1) 21.1 µM | Potency (MKL-2) 20.9 µM and 21.1 µM | Potency (WaGa) 20.9 µM | Potency ([1]; tumour line A) 1.26 µM | Potency ([1]; tumour line D) 10 µM | Potency (astro) 22.4 µM

Cc1ccc(-c2cc(C(F)(F)F)nn2-c2ccc(S(N)(=O)=O)cc2)cc1
inactive: Potency (MKL-1) | Potency (MKL-2) | Potency (UISO) | Potency (WaGa) | Potency (C33A) | Potency (CAOV3) | Potency (CASKI) | Potency (Es-2) | Potency (HeLa) | Potency (Hek293T) | Potency (JEG-3) | Potency (OV90) | Potency (PA-1) | Potency (SKOV3) | Potency (Tov-21-G) | Potency (Tov112D) | activity, negative = cell killing [1, 3] 2.4% | activity, negative = cell killing [1, 5] 15.9% | Potency (astro)
active: Potency ([1]; tumour line A) 8.91 µM

Clc1ccc2c(c1)C(N1CCNCC1)=Nc1ccccc1O2
active: Potency ([1]; tumour line A) 14.1 µM
inactive: Potency (MKL-1) | Potency (MKL-2) | Potency (UISO) | Potency (WaGa) | Potency (C33A) | Potency (CASKI) | Potency (Es-2) | Potency (HeLa) | Potency (Hek293T) | Potency (JEG-3) | Potency (OV90) | Potency (PA-1) | Potency (SKOV3) | Potency (Tov-21-G) | Potency (Tov112D) | activity, negative = cell killing [1, 3] -27.8% | activity, negative = cell killing [1, 4] -2.29% | activity, negative = cell killing [1, 5] -0.706%

CN(C)C(=N)N=C(N)N
inactive: Potency (MKL-1) | Potency (MKL-2) | Potency (UISO) | Potency (WaGa) | Potency (C33A) | Potency (CASKI) | Potency (Es-2) | Potency (HeLa) | Potency (Hek293T) | Potency (JEG-3) | Potency (OV90) | Potency (PA-1) | Potency (SKOV3) | Potency (Tov-21-G) | Potency (Tov112D) | activity, negative = cell killing [1, 7] -29.3% | activity, negative = cell killing ([1]; at 21.2 µM (top of the series), tumour line B) -4.74% | activity, negative = cell killing ([1]; at 21.2 µM (top of the series), tumour line D) -25.1% | activity, negative = cell killing ([1]; at 21.3 µM (top of the series), tumour line A) -0.697% | Potency (astro)

O=C1c2c(O)ccc(O)c2C(=O)c2c(NCCNCCO)ccc(NCCNCCO)c21
inactive: activity, negative = cell killing [1, 7] -23.1%
active: Potency (MKL-1) 105 nM and 6 nM | Potency (MKL-2) 6 nM | Potency (UISO) 526 nM and 668 nM | Potency (WaGa) 74.3 nM and 4.7 nM | Potency (C33A) 2.51 µM | Potency (CAOV3) 3.16 µM | Potency (CASKI) 2.82 µM | Potency (HeLa) 15.8 µM | Potency (Hek293T) 10 µM | Potency (JEG-3) 11.2 µM | Potency (OV90) 28.2 µM | Potency (Tov-21-G) 28.2 µM | Potency ([1]; tumour line A) 3.98 µM | Potency ([1]; tumour line B) 8.91 µM | Potency ([1]; tumour line D) 5.62 µM | Potency (astro) 5.01 µM | Potency [2] 1.76 µM
